In PubChem BioAssay (NCATS):
Results filed as inconclusive are left out. Entries that show only a call come without a potency. Unmarked numbers belong to inactive results. Activity calls are given as the source filed them. The call rests on the fitted dose curve; in most records, active means well fitted curve in the direction sought with a large enough effect; inconclusive means small, poorly fitted or top-dose-only effect, or another doubt; inactive means no such curve, though single readings can be large; an effect the other way counts as inactive or inconclusive.

Assays:
[1] = target: Cellular tumor antigen p53 (Homo sapiens) (UniProt P04637); experiment: Primary qHTS for small molecule compounds that upregulate eGFP-tagged delta133p53alpha (in N-terminal) cells. (AID 2060322); settings: NCI-H358 eGFP-delta133p53alpha fluorescence, 24 h; activation: stronger effect = higher value; further: nearly all actives have a fitted effect of over 75% in size; further: potency means the concentration at half of the fitted maximal effect; on activation: series mostly up to about 56 µM
In short: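 NCI-H358 cells pre-induced 24 h with 10 ng/ml doxycycline to express N-terminal eGFP-delta133p53alpha, then dosed 24 h at 37C without doxycycline; fixed, Hoechst-stained, GFP intensity by laser scanning cytometry, normalized to DMSO (0%) and 57.5 uM 5-azacytidine (100%).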

[2] = target: Aldehyde dehydrogenase, mitochondrial (Homo sapiens) (UniProt P05091); experiment: qHTS for Inhibitors of the Aldehyde Dehydrogenase Family (ALDH2) Primary screen (AID 2061308); further: nearly all actives have a fitted effect of over 55% in size
[3] = target: Retinaldehyde dehydrogenase 3 (Homo sapiens) (UniProt P47895); experiment: qHTS for Inhibitors of the Aldehyde Dehydrogenase Family (ALDH1A3) Primary screen (AID 2061315)

Sequence of Cellular tumor antigen p53 (Homo sapiens) (P04637 whole entry, looked up): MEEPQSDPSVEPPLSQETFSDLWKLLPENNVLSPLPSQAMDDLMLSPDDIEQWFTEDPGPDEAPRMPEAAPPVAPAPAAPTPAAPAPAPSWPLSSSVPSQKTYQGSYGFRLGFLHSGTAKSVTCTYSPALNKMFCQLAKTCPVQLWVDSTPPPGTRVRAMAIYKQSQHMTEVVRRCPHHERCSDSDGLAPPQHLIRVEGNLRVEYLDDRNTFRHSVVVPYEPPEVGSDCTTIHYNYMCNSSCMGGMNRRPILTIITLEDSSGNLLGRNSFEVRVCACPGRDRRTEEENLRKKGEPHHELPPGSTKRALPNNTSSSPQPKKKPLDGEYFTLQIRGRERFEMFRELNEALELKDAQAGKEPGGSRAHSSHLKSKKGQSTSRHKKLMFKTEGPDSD

SMILES | activation [1] | Potency [2] | Potency [3] | Potency [1]
C/C1=C\CC[C@]2(C)O[C@H]2C(=O)c2c(C)coc2C1 | 20.5% | inactive | inactive | –
NC(=O)Nc1cc(-c2cccc(F)c2)sc1C(=O)NC1CCCNC1 (stereo not given) | – | inactive | inactive | 19 µM (active)
C=C1[C@@H](C2=CC(=O)OC2)CC[C@@]2(O)[C@@H]1CC1[C@H]2CC[C@@H]2C[C@@H](O[C@H]3O[C@@H](C)[C@@H](O[C@@H]4O[C@H](CO[C@@H]5O[C@H](CO)[C@@H](O)[C@H](O)[C@H]5O)[C@@H](O)[C@H](O)[C@H]4O)[C@H](OC)[C@H]3O)CC[C@]12C (stereo not given in full) | 7.14% | inactive | inactive | –
O=C(OCC1=CC(O)C2C=CO[C@@H](O[C@@H]3O[C@H](CO)[C@@H](O)[C@H](O)[C@H]3O)C12)c1ccccc1 (stereo not given in full) | -17.6% | inactive | inactive | –
COc1c2c(cc3c1-c1c(cc4c(c1OC)OCO4)CC(C)C(C)C3)OCO2 (stereo not given) | -6.87% | inactive | inactive | –
CC(=O)C1=C(O)C=C2Oc3c(C(C)=O)c(O)c(C)c(O)c3[C@]2(C)C1=O | -2.68% | inactive | inactive | –
OCc1ccc(O[C@@H]2O[C@H](CO)[C@@H](O)[C@H](O)[C@H]2O)cc1 | 2.68% | inactive | inactive | –
CCc1ccc(Cc2ccc3c(c2)[C@]2(OC3)O[C@H](CO)[C@@H](O)[C@H](O)[C@H]2O)cc1 | 7% | inactive | inactive | –
COC1OC(=O)C2=C1C1(C)CCCC(C)(C)C1CC2O (stereo not given) | -8.04% | inactive | inactive | –
CC(=O)OC[C@@]12[C@H](O)C[C@@H](C)[C@]3(C[C@@H](c4ccoc4)OC3=O)[C@H]1C[C@H](O)C[C@]21CO1 | 27.5% | inactive | inactive | –
COC(=O)CC(O)C1OC(c2ccccc2)C(O)C1O (stereo not given) | -2.29% | inactive | inactive | –
C=C1[C@H](OC(C)=O)[C@H]2[C@@H](OC(C)=O)C(C)C[C@]2(OC(C)=O)C(=O)[C@H](C)/C=C/C(C)(C)C(=O)[C@H](OC(=O)C(C)C)[C@H]1OC(C)=O (stereo not given in full) | -13.7% | inactive | inactive | –
CCC1=C(C)C(=O)C(C)CC12C(=O)CCC2C(=O)O (stereo not given) | -11.5% | inactive | inactive | –
CC1CC[C@]2(C(=O)O)CC[C@]3(C(=O)O)C(=CCC4[C@@]5(C)CC[C@H](O[C@@H]6O[C@H](CO)[C@@H](O)[C@H](O)[C@H]6O)C(C)(C)C5CC[C@]43C)C2C1C (stereo not given in full) | 0.893% | inactive | inactive | –
C=C(C)[C@@H]1CC[C@]2(C)CC[C@]3(C)[C@H](CC[C@@H]4[C@@]5(C)CC[C@@H](O)C(C)(C)[C@@H]5CC[C@]43C)[C@@H]12 | 17.6% | inactive | inactive | –
N=c1nc2n(cc1F)C1OC(CO)C(O)C1O2 (stereo not given) | 0.333% | inactive | inactive | –
CC(C)=CC/C=C(\C)[C@H]1CC[C@]2(C)[C@@H]1[C@H](O)C[C@@H]1[C@@]3(C)CC[C@H](O)C(C)(C)[C@@H]3[C@@H](O[C@@H]3O[C@H](CO)[C@@H](O)[C@H](O)[C@H]3O)C[C@]12C | 1.67% | inactive | inactive | –
C=C(CO)C12OC1C1(C)C(=CC2=O)C(O)C(O)CC1C (stereo not given) | 17.9% | inactive | inactive | –
CC1(C)CC2C(C1)C1(C)CCC13OC3(CO)C2O (stereo not given) | -14.3% | inactive | inactive | –
CC(C)CNCc1ccc(-c2ccccc2S(=O)(=O)N2CCCC2)cc1 | 11.7% | inactive | inactive | –
COC(=O)CC(C)(O)CC(=O)OCc1ccc(O[C@@H]2O[C@H](CO)[C@@H](O)[C@H](O)[C@H]2O)cc1 (stereo not given in full) | -5.34% | inactive | inactive | –
O=C(O)c1cc(O[C@@H]2O[C@H](CO)[C@@H](O)[C@H](O)[C@H]2O)ccc1O | -3.05% | inactive | inactive | –
COC(=O)C12C(=O)C(C)=C(O)C1(C)C(C)=CC1C34CCC(OC3=O)C(C)(C)C4CCC12C (stereo not given) | -16% | inactive | inactive | –
OCC1OC(Oc2cc(O)c3c(c2)OC(c2ccc(O)cc2)C(O)C3)C(O)C1O (stereo not given) | -25.2% | inactive | inactive | –
CCC(CC)C(=O)Nc1sc2c(c1C#N)CCC(C(C)(C)CC)C2 (stereo not given) | -3.34% | inactive | inactive | –
